From PubChem BioAssay (NCI)
Compounds without any hit were thinned out: in the full panel of roughly 83,000, 20% have a hit.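 Single-concentration screen, 48 h exposure, 96-well plates. Endpoint: percent growth. Below 10 = active.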 The source made the active and inactive calls.

Columns and labels:
Experiment in all cases: NCI-60 one-dose screen, 48 h (100 = growth as untreated, 0 = no growth, -100 = all killed)
Conditions in all cases: 10 µM unless noted
[1] = system: SR leukemia
[2] = system: RPMI-8226 leukemia
[3] = system: OVCAR-8 ovarian
[4] = system: OVCAR-5 ovarian
[5] = system: OVCAR-4 ovarian
[6] = system: SK-OV-3 ovarian
[7] = system: IGROV1 ovarian
[8] = system: OVCAR-3 ovarian
[9] = system: HS 578T breast
[10] = system: NCI/ADR-RES ovarian

Measured: growth

COc1ccc(C2[C@@H](c3ccccc3)C(=O)N2c2cc(OC)c(OC)c(OC)c2)cc1F (stereo not given in full)
inactive: [4] 65.1% | [5] 59% | [7] 18.8% | [9] 31.3% | [10] 11.9%
active: [1] -6.55% | [2] 6.59% | [3] 1.85% | [6] 4.86% | [8] 9.25%

O=C(NCCNC(c1ccccc1)C(NCCNC(=O)c1ccccc1)c1ccccc1)c1ccccc1 (stereo not given)
inactive: [1] 50.2% | [2] 90.1% | [3] 78.9% | [4] 83.8% | [5] 91.3% | [6] 99.9% | [7] 82.4% | [8] 116% | [9] 115% | [10] 76.6%

CCOC(=O)/C=C1\S/C(=N\Nc2cc(=O)[nH]c3ccc(Br)cc23)N(c2ccccc2)C1=O
active: [1] 3.76% | [2] -12.5% | [8] -17%
inactive: [3] 72.2% | [4] 102% | [5] 58% | [6] 110% | [7] 58.7% | [9] 74.7% | [10] 97.1%

CCN(CC)C(=O)CC1=C(C)/C(=C/c2[nH]c(-c3ccc[nH]3)cc2OC)N=C1C
inactive: [2] 13.7% | [3] 16.1% | [4] 51.4% | [5] 43.9% | [6] 22.4% | [7] 30.6% | [8] 11.1% | [9] 10.9% | [10] 18.3%
active: [1] -30%

O=C(NNc1nc2cc(F)ccc2n2c(CN3CCOCC3)ccc12)c1ccccc1
active: [1] 3.49% | [5] -14.9% | [7] 3.07% | [8] -8.34% | [10] 5.25%
inactive: [2] 10.9% | [3] 13.1% | [4] 28.9% | [6] 27.5% | [9] 57.9%

CC(=O)c1sc(-c2ccc(F)cc2)cc1O
inactive: [1] 82.6% | [2] 105% | [3] 104% | [4] 111% | [5] 79.5% | [6] 102% | [7] 115% | [8] 109% | [9] 117% | [10] 106%

O=C(CCCCCCCC(=O)N1CCCCC1)N1CCCCC1
inactive: [1] 135% | [2] 103% | [3] 98.8% | [4] 98.7% | [5] 107% | [6] 115% | [7] 109% | [8] 111% | [9] 96.5% | [10] 89%

Nc1ccc(Br)cc1C(F)(F)F
inactive: [1] 112% | [2] 115% | [3] 100% | [4] 94.9% | [5] 124% | [6] 103% | [7] 114% | [8] 120% | [9] 113% | [10] 106%

Cc1c2cnccc2c(C)c2c1c1cc(CO)ccc1n2C
active: [1] 8.41% | [2] -20.5% | [3] -13.8% | [4] -27.5% | [5] -56.2% | [6] -43.1% | [7] -36.4% | [8] -33.7% | [9] -13.1% | [10] -24.6%

COc1ccc2cc(-c3nc4ccc(C)cn4c3NCc3ccco3)c(=O)[nH]c2c1
inactive: [1] 31.5% | [2] 62.3% | [3] 78.5% | [4] 70.8% | [5] 69.3% | [6] 78.1% | [7] 63.4% | [8] 89.4% | [9] 65.3% | [10] 68.7%

O=C(/C=C/c1ccccc1Cl)c1cccc(OCCCCOc2cccc(C(=O)/C=C/c3ccccc3Cl)c2)c1
inactive: [1] 81% | [3] 99.9% | [4] 101% | [5] 106% | [6] 100% | [7] 92.8% | [8] 112% | [9] 106% | [10] 103%
active: [2] -6.16%

Cc1cccc(N2C(=O)/C(=C/C(Cl)=C/c3ccc([N+](=O)[O-])cc3)SC2=S)c1C
inactive: [4] 22.8% | [5] 19.8% | [6] 72.7% | [9] 27.8%
active: [1] 2.55% | [2] -13.1% | [3] 9.93% | [7] -40.5% | [8] -21.4% | [10] 7.84%

Nc1cccc(-c2ccc(COc3ccc(CC4SC(=O)NC4=O)cc3)cc2)c1 (stereo not given)
inactive: [1] 26.8% | [2] 53.8% | [3] 70.1% | [4] 92.2% | [5] 56.4% | [6] 62.1% | [7] 57.5% | [8] 49.9% | [9] 59.8% | [10] 47.1%

COc1ccc2c(c1)C(C)Cc1c(ncnc1-n1cnc3cc(C)ccc31)N2C (stereo not given)
active: [1] -0.883% | [3] 9.01% | [8] 6.09% | [10] 6.69%
inactive: [2] 11.9% | [4] 78.1% | [5] 58.2% | [6] 19.8% | [7] 27.5% | [9] 36.2%

CN(C)CCCNC(=O)c1cncnc1Nc1ccc2c(ccn2Cc2cccc(F)c2)c1
active: [1] -10.3%
inactive: [2] 86.3% | [3] 101% | [4] 97.5% | [5] 116% | [6] 111% | [7] 90.1% | [8] 93.4% | [9] 81.3% | [10] 99.2%

O=C1CCC(C(=O)N/N=C/c2cc(F)ccc2F)N1 (stereo not given)
inactive: [1] 109% | [2] 103% | [3] 101% | [4] 106% | [5] 97.6% | [6] 108% | [7] 102% | [8] 102% | [9] 99.1% | [10] 106%

c1cc(OCCN2CCCCC2)ccc1CNc1ccc2nc(CCC3CCCCC3)[nH]c2c1
inactive: [1] 12.5% | [3] 36.6% | [4] 60.2% | [5] 49.5% | [6] 86.1% | [7] 42.3% | [8] 48.4% | [9] 45.8% | [10] 63.8%
active: [2] -22.5%

O=C(C[C@]1(O)C(=O)Nc2ccc(Br)cc21)c1ccco1
inactive: [1] 97.9% | [2] 100% | [3] 98.2% | [4] 106% | [5] 104% | [6] 95.2% | [7] 92.7% | [8] 102% | [9] 102% | [10] 100%

OC1(c2ccccc2)c2ccccc2N(c2ccccc2)c2ccc(Cl)cc21 (stereo not given)
active: [1] -28.7% | [2] -6.58% | [3] -45% | [4] -72.3% | [5] -82.8% | [6] -89.3% | [7] -94.5% | [8] -98.1% | [9] 4.35%
inactive: [10] 14.8%

COc1ccc2c(c1)CC[C@@H]1[C@@H]2CC[C@]2(C)c3c(cc(C#N)c4c3sc3ccccc34)C[C@@H]12
inactive: [1] 89.3% | [2] 95.8% | [3] 101% | [4] 80.6% | [5] 107% | [6] 108% | [7] 101% | [8] 108% | [9] 94.6% | [10] 101%

N=C(N)c1ccc(OCCSCCOc2ccc(C(=N)N)cc2)cc1
inactive: [1] 73.1% | [2] 73.9% | [3] 64% | [4] 77.6% | [5] 64.7% | [6] 82% | [7] 93.3% | [8] 86.4% | [9] 85.4% | [10] 97.7%

CCN(CC)c1ccc(-c2cc(-c3cc(OC)c(OC)c(OC)c3)nc(N3CCC(O)CC3)c2C#N)cc1
active: [2] -11.8% | [4] 2.43% | [6] -5.1% | [7] 2.12% | [8] -58.6% | [9] -13.8% | [10] 5.08%
inactive: [1] 12% | [3] 10.6% | [5] 40.5%

O=C(Nc1nc(Cl)nc(Nc2ccc(N3CCOCC3=O)cc2)n1)c1ccc(Cl)s1
active: [1] 7.06%
inactive: [2] 90.3% | [3] 87.6% | [4] 99% | [5] 102% | [6] 99% | [7] 72.6% | [8] 102% | [9] 89.8% | [10] 99%

COc1ccc(NC(=O)c2ccc(Nc3ncnc4c3cnn4-c3cccc(F)c3)cc2)cc1
inactive: [1] 95.2% | [2] 96.6% | [3] 99.2% | [4] 100% | [5] 103% | [6] 111% | [7] 109% | [8] 110% | [9] 97.4% | [10] 103%

O=C(Nc1cccnc1Nc1ccc(Cl)cc1)c1cn(Cc2cccc(Oc3ccccc3)c2)nn1
inactive: [1] 21.5% | [2] 40.9% | [3] 53.8% | [4] 101% | [5] 83.9% | [6] 53% | [7] 77.6% | [8] 30.7% | [9] 39.9% | [10] 14.4%

Cc1cccc(-c2nc(C(C)C)sc2-c2ccnc(NCCCNS(=O)(=O)c3ccc(Cl)cc3)c2)c1
inactive: [1] 54.6% | [2] 69.2% | [3] 81.4% | [4] 95.3% | [5] 82.8% | [6] 72.9% | [7] 70.5% | [8] 76.8% | [9] 82% | [10] 58.9%

CCOC(=O)NCCCC(=O)NCCc1ccccc1
inactive: [1] 106% | [2] 110% | [3] 104% | [4] 118% | [5] 107% | [6] 108% | [7] 106% | [8] 108% | [9] 106% | [10] 104%
